# Where “and” joins values, the source holds several entries; their conditions need not be identical. Equal values may be shown once. This is part of a sample that, as a whole, favours compounds with a hit. Of some 83,000 tested, about 20% had one in any assay.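 A percent growth of 40 corresponds to 60% growth inhibition; 0 means no net growth; -100 means all cells died. Active threshold: below 10.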 Calls of active or inactive are those of the source.
# Key:
# Experiment in all cases: NCI-60 one-dose screen, 48 h (100 = growth as untreated, 0 = no growth, -100 = all killed)
# Details in all cases: 10 µM unless noted
# DU-145 prostate = test system: DU-145 prostate
# K-562 leukemia = test system: K-562 leukemia
# MALME-3M melanoma = test system: MALME-3M melanoma
# MDA-MB-231 breast = test system: MDA-MB-231 breast
# RXF 393 renal = test system: RXF 393 renal
# SF-268 CNS = test system: SF-268 CNS
# SF-295 CNS = test system: SF-295 CNS
# SF-539 CNS = test system: SF-539 CNS
# UACC-257 melanoma = test system: UACC-257 melanoma
# M14 melanoma = test system: M14 melanoma
SMILES,growth (DU-145 prostate),growth (K-562 leukemia),growth (MALME-3M melanoma),growth (MDA-MB-231 breast),growth (RXF 393 renal),growth (SF-268 CNS),growth (SF-295 CNS),growth (SF-539 CNS),growth (UACC-257 melanoma),growth (M14 melanoma)
Cc1cc(Cl)nc(Nc2ccccc2)n1,107% (inactive),79.9% (inactive),101% (inactive),105% (inactive),96.3% (inactive),99.1% (inactive),91.8% (inactive),96.6% (inactive),106% (inactive),97.6% (inactive)
c1ccc2c[n+](Cc3ccc4ccccc4n3)ccc2c1,99.8% (inactive),63.8% (inactive),75.7% (inactive),89.4% (inactive),91% (inactive),85.7% (inactive),91.4% (inactive),82.5% (inactive),56% (inactive),72.3% (inactive)
COC(=O)C(Cc1cn(C(C)=O)c2ccccc12)P(=O)(OC)OC (centres undefined),109% (inactive),102% (inactive),96.1% (inactive),97.9% (inactive),116% (inactive),96.3% (inactive),97.1% (inactive),97.3% (inactive),110% (inactive),91.9% (inactive)
C(#CCN1CCOCC1)CCCN1CCOCC1,109% (inactive) and 117% (inactive),114% (inactive) and 113% (inactive),117% (inactive) and 88.9% (inactive),96.7% (inactive) and 106% (inactive),110% (inactive) and 119% (inactive),105% (inactive) and 104% (inactive),113% (inactive) and 106% (inactive),104% (inactive) and 91.7% (inactive),97.5% (inactive) and 101% (inactive),105% (inactive) and 98% (inactive)
CC(=O)C[n+]1ccccc1Sc1ccc(Cl)cc1,95% (inactive),90.9% (inactive),97.1% (inactive),52.3% (inactive),109% (inactive),74.9% (inactive),82.9% (inactive),68.8% (inactive),99% (inactive),99.3% (inactive)
COc1ccc(CCl)c(C)c1OC,104% (inactive),6.6% (active),84.9% (inactive),98.5% (inactive),112% (inactive),97.1% (inactive),95.3% (inactive),99.4% (inactive),96% (inactive),110% (inactive)
COc1cc2c(cc1O)C(=O)CCCC2,117% (inactive),124% (inactive),108% (inactive),108% (inactive),105% (inactive),90.3% (inactive),83.8% (inactive),99.6% (inactive),121% (inactive),97.2% (inactive)
COC(=O)c1nc(=S)[nH]c(C(=O)OC)c1C(=O)c1ccc(OC)cc1,117% (inactive),106% (inactive),97.5% (inactive),100% (inactive),108% (inactive),112% (inactive),99.6% (inactive),99.3% (inactive),109% (inactive),108% (inactive)
O=C(O)c1ccc2c3ccc(C(=O)O)c4c(C(=O)O)ccc(c5ccc(C(=O)O)c1c25)c43,112% (inactive),113% (inactive),86.7% (inactive),88.2% (inactive),100% (inactive),105% (inactive),84.5% (inactive),94.2% (inactive),-14.6% (active),107% (inactive)
COc1cc([C@@H]2c3cc4c(cc3[C@H](O)[C@H]3COC(=O)[C@@H]23)OCO4)cc(OC)c1OC,27.1% (inactive) and -27.4% (active),8.28% (active) and 25.4% (inactive),7.77% (active) and 69.7% (inactive),36.9% (inactive) and 17.5% (inactive),39.6% (inactive) and 28.2% (inactive),27.1% (inactive) and 24.4% (inactive),34.1% (inactive) and -22.3% (active),-30.4% (active) and -4.79% (active),18.6% (inactive) and 57.2% (inactive),9.16% (active) and -73.8% (active)
O=C1C=CC[C@H](/C=C/c2ccccc2)O1,-3.41% (active) and 0.622% (active),14.6% (inactive) and -20.2% (active),61.9% (inactive) and 55.5% (inactive),55.6% (inactive) and 36.6% (inactive),,7.78% (active) and 7.94% (active),-0.286% (active) and 0.195% (active),13.2% (inactive) and -60.2% (active),47% (inactive) and 15.3% (inactive),53.7% (inactive) and 27.8% (inactive)
OCc1cccc(F)c1,3.58% (active),99.4% (inactive),106% (inactive),89.6% (inactive),67.8% (inactive),97.4% (inactive),72.3% (inactive),111% (inactive),101% (inactive),94.9% (inactive)
OCCCc1ccccc1,118% (inactive),121% (inactive),75.8% (inactive),97.8% (inactive),105% (inactive),108% (inactive),107% (inactive),112% (inactive),102% (inactive),100% (inactive)
O=C(O)C#Cc1ccc(Cl)cc1,109% (inactive),88.5% (inactive),104% (inactive),100% (inactive),108% (inactive),104% (inactive),99.7% (inactive),102% (inactive),87.3% (inactive),98.2% (inactive)
CCOC(=O)NC(N)=O,111% (inactive) and 119% (inactive),90.7% (inactive) and 110% (inactive),93.3% (inactive),118% (inactive) and 102% (inactive),114% (inactive),106% (inactive) and 119% (inactive),99.9% (inactive) and 93.2% (inactive),95.6% (inactive) and 99.2% (inactive),94% (inactive) and 97.1% (inactive),101% (inactive)
COCCCNC1=C(C#N)C(=O)NC(c2cccs2)S1 (centres undefined),107% (inactive),153% (inactive),104% (inactive),106% (inactive),96.9% (inactive),104% (inactive),96.4% (inactive),85.2% (inactive),111% (inactive),110% (inactive)
O=C1C(=O)c2ccccc2C(O)=C1CC=C(Cl)Cl,68% (inactive) and 63.4% (inactive),31% (inactive) and 33% (inactive),68.5% (inactive) and 69.2% (inactive),72.8% (inactive) and 71.8% (inactive),51.8% (inactive) and 71.7% (inactive),45.2% (inactive) and 53.9% (inactive),38.5% (inactive) and 14.4% (inactive),44.7% (inactive) and 55.6% (inactive),43.2% (inactive) and 74.3% (inactive),57.3% (inactive) and 69% (inactive)
O=[N+]([O-])c1ccc(NC(c2ccccc2)c2ccc3cccnc3c2O)cc1 (centres undefined),22.5% (inactive),13% (inactive),17.2% (inactive),44.1% (inactive),43.9% (inactive),12.9% (inactive),14.5% (inactive),14% (inactive),-4.88% (active),8.95% (active)
CCOC(=O)C(N)Cc1cc(I)c(O)c(I)c1 (centres undefined),109% (inactive) and 107% (inactive),105% (inactive),115% (inactive),104% (inactive) and 97.5% (inactive),105% (inactive) and 112% (inactive),99% (inactive) and 100% (inactive),115% (inactive) and 124% (inactive),115% (inactive) and 102% (inactive),108% (inactive),105% (inactive) and 104% (inactive)
O=C1C=CC(n2cc(F)c(=O)[nH]c2=O)O1 (centres undefined),61% (inactive),52.1% (inactive),58.9% (inactive),98.8% (inactive),99% (inactive),85.8% (inactive),94.5% (inactive),8.79% (active),90.4% (inactive),70.7% (inactive)
O=c1[nH]nnc2cc(Cl)ccc12,108% (inactive) and 114% (inactive),119% (inactive) and 98.3% (inactive),124% (inactive) and 113% (inactive),105% (inactive) and 97.6% (inactive),119% (inactive) and 111% (inactive),101% (inactive) and 95.4% (inactive),103% (inactive),104% (inactive) and 106% (inactive),98.6% (inactive) and 105% (inactive),105% (inactive)
CCOC(=N)c1ccc(C(=N)OCC)cc1,103% (inactive),98.7% (inactive),106% (inactive),96.3% (inactive),112% (inactive),98.4% (inactive),91.6% (inactive),98.1% (inactive),102% (inactive),104% (inactive)
